According to PubChem BioAssay (NCI):
The panel holds about 83,000 compounds, 20% with a hit somewhere; the sample as a whole holds those more often.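 Single-dose data. Exposure time 48 hours. Values below 10 considered active.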 Unmarked numbers belong to inactive results. The source made the active and inactive calls.

tested on: HCT-116 colon; experiment: NCI-60 one-dose screen, 48 h (100 = growth as untreated, 0 = no growth, -100 = all killed); settings: 10 µM unless noted
Procedure: Growth inhibition of the HCT-116 human tumor cell line is measured as a screen for anti-cancer activity. Cells are grown in 96 well plates and exposed to the test compound for 48 hours. Compounds are tested at a single concentration, which is 10^-5 M for most compounds. The reported endpoint is percent growth (GI% or GIPRCNT), where numbers from 0 - 100% represent growth inhibition, and numbers from -100% - 0 represent cell death. For example, a value of 40 represents 60% growth inhibition. A value of 0 means no net growth occurred over the course of the experiment. A value of -40 indicates 40% of cells at the beginning of the experiment died by the end of the experiment. A value of -100 means all cells are dead at the end of the experiment.
NCI-60 Human Tumor Cell Lines Screen was performed using the standard one-dose NCI protocol, which is described in more detail at https://dtp.cancer.gov/discovery_development/nci-60/default.htm.
Compounds with GIPRCNT values below 10 were considered active. Activity score was based on GIPRCNT using the following formula: […]
Score is 0 for GIPRCNT values of 100 or above, 50 for GIPRCNT values of 0, and 100 for GIPRCNT values of -100.

Structure (SMILES)	growth
CCCCCc1nc2c(c3c1CCCC3)CCCC2	48.8%
Cc1cc(NCCCCNc2ccnc3cc(Cl)ccc23)nc(Nc2ccc(C(=O)N3CCCCC3)cc2)n1	-48.9% (active)
COc1ccc(C(=NN=C(N)N)c2ccc(OC)cc2)cc1	21.5%
O=C(c1ccccc1)c1c(/C=C/c2ccc(Cl)cc2)nc2ccccc2c1/C=C/c1cccs1	95.8%
Cc1c(C(=O)N[C@@H](Cc2ccccc2)C(=O)C(=O)NCCc2ccccc2)[nH]c2ccccc2c1=O	106%
Cc1cc(NCc2cc(Nc3ccnc4cc(Cl)ccc34)ccc2F)nc(Cl)n1	30.5%
Nc1n[nH]c2cc(F)c([C@@H]3Nc4c(F)cc5[nH]ncc5c4[C@H]4C5CCC(C5)[C@@H]34)cc12 (stereo not given in full)	-21.2% (active)
COc1ccc2c(c1)O/C(=C\c1cccc(OCC(=O)Nc3nc(C)c(C)s3)c1)C2=O	66.6%
Cc1ccc(N2CCN(C(=S)c3cccs3)CC2)cc1	93.2%
COC(=O)c1ccc(C2Nc3ccc(S(=O)(=O)Nc4ccc(C)c(C)c4)cc3C3OCCC23)cc1 (stereo not given)	62.1%
COc1cc(N=Nc2cc(Cc3ccc(N(C)C)cc3)c(N)cc2N(C)C)c2ncccc2c1	-23.7% (active)
O=C1Nc2ccc(F)cc2C12Nc1cc(Cl)ccc1S2 (stereo not given)	85.7%
c1c[nH]c(CNC2CCCCC2)c1	103%
Cc1cc(C(=O)c2ccccc2)c(C)c2c1[nH]c1ccc(Cl)cc12	5.1% (active)
COc1cc2c(cc1-c1c(C)noc1C)ncc1nc(C3CCCCC3)n(C3CCC(OC(F)F)CC3)c12 (stereo not given)	24.8%
COc1cccc(-c2nn(-c3ccccc3)cc2-c2ccnc(NCCNC(=O)Nc3ccccc3)c2)c1	35.3%
NC(=N\N=C/c1cccc([N+](=O)[O-])c1)/C(N)=N\N=C/c1cccc([N+](=O)[O-])c1	37.4%
O=C1/C(=C\c2cccnc2)SC(=S)N1CCc1ccc(O)cc1	15%
COc1cccc(-c2nn(-c3ccccc3)cc2-c2ccnc(NCCNC(=O)Nc3ccc(Cl)c(Cl)c3)c2)c1	0.717% (active)
O=C1NC(=Nc2ccc(Cl)cc2)S/C1=C\c1cn(-c2ccccc2)nc1-c1ccccc1	63.8%

Structure (SMILES)	growth
CNC(=O)c1cc(Oc2ccc3nc(Nc4ccc(Cl)c(C(F)(F)F)c4)ccc3c2)ccn1	45.1%
CN(Cc1cnc2nc(N)nc(N)c2n1)c1ccc(C(=O)N[C@@H](CCc2nn[nH]n2)c2nn[nH]n2)cc1	18.3%
OC(c1cccc(-n2ccc(C(F)(F)F)n2)c1)c1cnccc1NC1CCCCCC1 (stereo not given)	-79.4% (active)
O=C(c1ccc(Nc2nccc(NCCCCNc3ccnc4cc(Cl)ccc34)n2)cc1)N1CCCCC1	-18.6% (active)
Clc1cc(Cl)cc(Nc2ccc3cc(OCCCN4CCOCC4)ccc3n2)c1	19.8%
CCOc1ccccc1-c1cc(-c2cccs2)c(C#N)c(=O)[nH]1	92.3%
NC(=N\N=C/c1ccccc1[N+](=O)[O-])/C(N)=N\N=C/c1ccccc1[N+](=O)[O-]	108%
CN1CCN(CC(=O)Nc2nc(-c3cccc(NS(=O)(=O)c4cccc5c(N(C)C)cccc45)c3)cs2)CC1	88.4%
COc1ccc(/C=C/c2c(C(=O)/C=C/c3ccc(F)cc3)c(C)nc3ccccc23)cc1	3.18% (active)
CC/C=C\C/C=C\C[C@H](O)C/C=C1/C(=O)C=C[C@@H]1C/C=C\CCCC(=O)O	-61.1% (active)
O=c1cc(C2NNC(=S)N2)c2ccc3ccccc3c2o1 (stereo not given)	95.4%
O=C(CSc1nnc(-c2ccc(NC(=O)c3cccnc3)cc2)o1)N[C@@H](Cc1ccc(O)cc1)C(=O)O	99.6%
COc1ccc(NC(=O)CSc2nc(C)c(C(C)=O)n2-c2ccc(Cl)cc2)cc1	81.3%
O=C(CCc1nnc(CN(c2ccccc2)c2ccccc2)o1)c1nc2ccccc2[nH]1	73.6%
CCN(CC)CCN1C(=O)c2c(c(C)c3c(oc4cc(O)ccc43)c2C)C1=O	-85% (active)
CC1=C(SCCC(=O)OC(C[Se]C2=C(C)C(=O)c3ccccc3C2=O)C(=O)NCCCCCC(=O)OCc2ccccc2)C(=O)c2ccccc2C1=O (stereo not given)	4.77% (active)
Cc1nn(-c2ccccc2)c(Oc2ccc(Cl)cc2)c1/C=N\N=c1/sc2ccccc2n1C	73.2%
COc1ccc2c(c1)CCCN2c1c2ccccc2nc2ccccc12	6.8% (active)
Nc1ccc2c(c1)c(N)nn2C(=O)Nc1ccc(Cc2ccccc2)cc1	52.5%
CN(C)CCC=C1c2ccccc2C(C)(C)c2ccccc21	53.1%
